Experimental data taken from PubChem BioAssay (NCI).
The panel holds about 79,000 compounds, 15% with a hit somewhere; the sample as a whole holds those more often. Activity calls are given as the source filed them. Rule as the data show it: active = growth inhibition above about 70%; inactive = the rest.

Experiments:
[1] = NCI Yeast Anticancer Drug Screen. Data for the wt1 strain (AID 149);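 also: 0% = growth of vehicle-treated wt1 cultures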; conditions: S. cerevisiae wt1 strain (SPY 50644) growth inhibition, stronger effect = higher value
Summary of the method: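 wt1 yeast, compound-treated; % growth inhibition vs vehicle control.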

[2] = NCI Yeast Anticancer Drug Screen. Data for the rad50EPP+ strain (AID 151);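 also: 0% = growth of vehicle-treated control cultures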; conditions: S. cerevisiae rad50 mutant strain, stronger effect = higher value
Summary of the method: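 Yeast strain carrying rad50 alteration (rad50EPP+) exposed to compounds; growth inhibition measured relative to vehicle-treated controls.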

[3] = NCI Yeast Anticancer Drug Screen. Data for the mgt1 strain (AID 153); conditions: S. cerevisiae mgt1 mutant growth inhibition, stronger effect = higher value
Summary of the method: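 Yeast mgt1 strain (DNA repair/cell-cycle alteration panel) exposed to compounds; growth inhibition measured relative to vehicle-treated controls.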

[4] = NCI Yeast Anticancer Drug Screen. Data for the rad50 strain (AID 155);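 also: 0% = growth of vehicle-only cultures of the same strain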; conditions: S. cerevisiae rad50 strain growth inhibition, stronger effect = higher value
Summary of the method: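 Genetically altered yeast (DNA repair pathway); compound treatment; growth inhibition vs vehicle ctrl.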

[5] = NCI Yeast Anticancer Drug Screen. Data for the mec2-1 strain (AID 157); conditions: S. cerevisiae mec2-1 strain, stronger effect = higher value
Summary of the method: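 mec2-1 yeast strain, carrying an alteration in DNA damage repair or cell cycle control, was exposed to compounds; growth inhibition was measured relative to vehicle-treated controls.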

[6] = NCI Yeast Anticancer Drug Screen. Data for the rad14 strain (AID 159);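 also: 0% = growth of vehicle-treated control cultures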; conditions: S. cerevisiae rad14 strain growth inhibition, stronger effect = higher value
Summary of the method: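 Test compounds were applied to a repair-deficient yeast strain. Its growth was then compared with that of cultures given vehicle alone, and inhibition was expressed relative to those controls.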

[7] = NCI Yeast Anticancer Drug Screen. Data for the sgs1 mgt1 strain (AID 161);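 also: 0% = growth of cultures given vehicle only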; conditions: S. cerevisiae sgs1 mgt1 strain, stronger effect = higher value
Summary of the method: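 Compounds are added to genetically altered yeast, and growth is compared with cultures given vehicle alone to give percent inhibition.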

[8] = NCI Yeast Anticancer Drug Screen. Data for the CLN2oe strain (AID 163);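 also: 0% = growth of vehicle-only control cultures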; conditions: S. cerevisiae CLN2oe strain, stronger effect = higher value
Summary of the method: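 Yeast cells carrying a defined cell-cycle control alteration were exposed to test compounds. Growth inhibition was scored against vehicle-treated control cultures.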

[9] = NCI Yeast Anticancer Drug Screen. Data for the cln2 rad14 strain (AID 165);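 also: 0% = growth equal to vehicle treated cultures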; conditions: S. cerevisiae cln2 rad14 strain, stronger effect = higher value
Summary of the method: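 Yeast carrying cln2 and rad14 alterations (cell cycle control and DNA damage repair) were exposed to compounds. Growth inhibition was measured against vehicle-treated controls.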

[10] = NCI Yeast Anticancer Drug Screen. Data for the bub3 strain (AID 167); conditions: S. cerevisiae bub3 mutant strain, stronger effect = higher value
Summary of the method: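 Yeast carrying a defined mutation is treated with each compound, and growth is compared with that of vehicle-exposed cells to give inhibition.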

[11] = NCI Yeast Anticancer Drug Screen. Data for the wt2 strain (AID 169);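 also: 0% = growth of vehicle-treated yeast cultures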; conditions: S. cerevisiae wt2 strain growth inhibition, stronger effect = higher value
Summary of the method: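 Yeast cells were exposed to test compounds, and growth inhibition was measured relative to vehicle-treated controls.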

[12] = NCI Yeast Anticancer Drug Screen. Data for the mlh1 strain (AID 171);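 also: 0% = growth of vehicle-treated control cultures of the same strain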; conditions: S. cerevisiae mlh1 strain growth inhibition, stronger effect = higher value
Summary of the method: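 Yeast carrying a defined genetic alteration in DNA damage repair or cell cycle control were exposed to test compounds. Growth inhibition was measured relative to vehicle-treated controls.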

[13] = NCI Yeast Anticancer Drug Screen. Data for the sgs1 strain (AID 173);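 also: 0% = growth of vehicle-only control cultures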; conditions: S. cerevisiae sgs1 mutant, stronger effect = higher value
Summary of the method: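 Yeast mutant strains carrying defined defects in DNA damage repair or cell cycle control were exposed to test compounds. Growth inhibition was scored against vehicle-treated controls.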

[14] = NCI Yeast Anticancer Drug Screen. Data for the mlh1 rad18 strain (AID 175); conditions: S. cerevisiae mlh1 rad18 strain growth inhibition, stronger effect = higher value
Summary of the method: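 Growth inhibition of the yeast strain was measured after compound exposure and expressed relative to vehicle-treated controls. The strain carries defined defects in DNA damage repair.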

[15] = NCI Yeast Anticancer Drug Screen. Data for the rad18 strain (AID 177); conditions: S. cerevisiae rad18 mutant growth inhibition, stronger effect = higher value
Summary of the method: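 Yeast carrying a defined DNA damage repair alteration were exposed to compounds. Growth inhibition was expressed relative to vehicle-treated controls.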

[16] = NCI Yeast Anticancer Drug Screen. Data for the rad52 strain (AID 147);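 also: 0% = growth of vehicle-treated control cultures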; conditions: S. cerevisiae rad52 mutant growth inhibition, stronger effect = higher value
Summary of the method: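 Yeast strain carrying a DNA damage repair alteration was exposed to test compounds. Growth inhibition was measured relative to vehicle-treated controls.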

[17] = at 5.0 µM (retest, dose inferred, filed as 0.5)
[18] = at 50.0 µM (retest, dose inferred, filed as 5.0)

Measured: growth inhibition

NNc1ccccc1Cl
active: [1]; at 3.7 µM 73% | [1]; at 11.0 µM 81% | [1]; at 33.0 µM 95% | [1]; at 100.0 µM 97% | [2]; at 3.7 µM 80% | [2]; at 11.0 µM 92% | [2]; at 33.0 µM 95% | [2]; at 100.0 µM 94% | [3]; at 11.0 µM 79% | [3]; at 33.0 µM 96% | [3]; at 100.0 µM 96% | [4]; at 3.7 µM 83% | [4]; at 11.0 µM 80% | [4]; at 33.0 µM 96% | [4]; [18] 97% | [4]; at 50.0 µM 89.2% | [4]; at 100.0 µM 97% | [5]; at 11.0 µM 84% | [5]; at 33.0 µM 97% | [5]; [18] 99% | [5]; at 50.0 µM 90.7% | [5]; at 100.0 µM 97% | [6]; at 11.0 µM 76% | [6]; at 33.0 µM 96% | [6]; at 100.0 µM 96% | [7]; [18] 96% | [7]; at 50.0 µM 92.3% | [8]; at 3.7 µM 93% | [8]; at 11.0 µM 96% | [8]; at 33.0 µM 97% | [8]; at 100.0 µM 98% | [9]; [18] 98% | [9]; at 50.0 µM 89.5% | [10]; at 3.7 µM 89% | [10]; [17] 86% | [10]; at 11.0 µM 93% | [10]; at 33.0 µM 97% | [10]; [18] 98% | [10]; at 50.0 µM 89.5% | [10]; at 100.0 µM 97% | [11]; at 11.0 µM 83% | [11]; at 33.0 µM 96% | [11]; at 100.0 µM 96% | [12]; at 3.7 µM 80% | [12]; at 11.0 µM 89% | [12]; at 33.0 µM 97% | [12]; at 100.0 µM 97% | [13]; at 3.7 µM 86% | [13]; at 11.0 µM 90% | [13]; at 33.0 µM 96% | [13]; at 100.0 µM 97% | [14]; [17] 82% | [14]; [18] 97% | [14]; at 50.0 µM 88.2% | [15]; at 3.7 µM 86% | [15]; at 11.0 µM 84% | [15]; at 33.0 µM 95% | [15]; at 100.0 µM 97%
inactive: [1]; at 1.2 µM 40% | [2]; at 1.2 µM 56% | [3]; at 1.2 µM 25% | [3]; at 3.7 µM 42% | [4]; at 1.2 µM 39% | [4]; [17] 21% | [5]; at 1.2 µM 19% | [5]; at 3.7 µM 68% | [5]; [17] -8% | [6]; at 1.2 µM 23% | [6]; at 3.7 µM 29% | [7]; [17] 11% | [8]; at 1.2 µM 60% | [9]; [17] 41% | [10]; at 1.2 µM 38% | [11]; at 1.2 µM 42% | [11]; at 3.7 µM 66% | [12]; at 1.2 µM 44% | [13]; at 1.2 µM 47% | [15]; at 1.2 µM 46%

C[CH2][Sn]1([CH2]C)[O]C2C(O)OC(CO)C(O)C2[O]1 (centres undefined)
active: [16]; at 100.0 µM 76% | [5]; [18] 75% | [5]; at 50.0 µM 80.5% | [7]; [18] 71% | [11]; at 100.0 µM 82% | [14]; [18] 88% | [14]; at 50.0 µM 72.5%
inactive: [16]; at 1.2 µM 0% | [16]; at 3.7 µM 10% | [16]; at 11.0 µM 19% | [16]; at 33.0 µM 29% | [2]; at 1.2 µM -8% | [2]; at 3.7 µM -21% | [2]; at 11.0 µM -34% | [2]; at 33.0 µM -23% | [2]; at 100.0 µM -17% | [3]; at 1.2 µM -19% | [3]; at 3.7 µM -21% | [3]; at 11.0 µM -3% | [3]; at 33.0 µM 2% | [3]; at 100.0 µM 69% | [4]; at 1.2 µM 12% | [4]; at 3.7 µM 12% | [4]; [17] 17% | [4]; at 11.0 µM -7% | [4]; at 33.0 µM 4% | [4]; [18] 67% | [4]; at 50.0 µM 33.5% | [4]; at 100.0 µM 66% | [5]; at 1.2 µM 10% | [5]; at 3.7 µM 4% | [5]; [17] 8% | [5]; at 11.0 µM 4% | [5]; at 33.0 µM 24% | [5]; at 100.0 µM 67% | [6]; at 1.2 µM 1% | [6]; at 3.7 µM -4% | [6]; at 11.0 µM 2% | [6]; at 33.0 µM -5% | [6]; at 100.0 µM 15% | [7]; [17] 22% | [7]; at 50.0 µM 53.5% | [9]; [17] -1% | [9]; [18] 37% | [9]; at 50.0 µM 63.6% | [10]; at 1.2 µM 3% | [10]; at 3.7 µM 4% | [10]; [17] 6% | [10]; at 11.0 µM 10% | [10]; at 33.0 µM 8% | [10]; [18] 69% | [10]; at 50.0 µM 55.6% | [10]; at 100.0 µM 63% | [11]; at 1.2 µM -58% | [11]; at 3.7 µM -42% | [11]; at 11.0 µM -27% | [11]; at 33.0 µM 15% | [12]; at 1.2 µM -2% | [12]; at 3.7 µM -2% | [12]; at 11.0 µM -4% | [12]; at 33.0 µM -12% | [12]; at 100.0 µM 39% | [13]; at 1.2 µM -12% | [13]; at 3.7 µM -5% | [13]; at 11.0 µM -8% | [13]; at 33.0 µM 16% | [13]; at 100.0 µM 59% | [14]; [17] 26%

CC[C@@]1(O)C(=O)OCc2c1cc1n(c2=O)Cc2cc3ccccc3nc2-1
inactive: [1]; at 1.2 µM 2% | [1]; at 3.7 µM 39% | [3]; at 1.2 µM 0% | [3]; at 3.7 µM 6% | [5]; at 1.2 µM 47% | [7]; [17] 53% | [8]; at 1.2 µM 8% | [8]; at 3.7 µM 55% | [9]; [17] 14% | [9]; at 50.0 µM 58% | [10]; at 1.2 µM -12% | [10]; at 3.7 µM 15% | [10]; [17] -16% | [11]; at 1.2 µM 17% | [11]; at 3.7 µM 57% | [12]; at 1.2 µM -2% | [12]; at 3.7 µM 35% | [13]; at 1.2 µM 29% | [14]; [17] 39% | [15]; at 1.2 µM -6% | [15]; at 3.7 µM 20%
active: [1]; at 11.0 µM 90% | [1]; at 33.0 µM 94% | [1]; at 100.0 µM 95% | [2]; at 1.2 µM 89% | [2]; at 3.7 µM 95% | [2]; at 11.0 µM 97% | [2]; at 33.0 µM 97% | [2]; at 100.0 µM 96% | [3]; at 11.0 µM 79% | [3]; at 33.0 µM 91% | [3]; at 100.0 µM 92% | [4]; at 1.2 µM 97% | [4]; at 3.7 µM 97% | [4]; [17] 97% | [4]; at 11.0 µM 96% | [4]; at 33.0 µM 96% | [4]; [18] 97% | [4]; at 50.0 µM 86.9% | [4]; at 100.0 µM 95% | [5]; at 3.7 µM 95% | [5]; [17] 73% | [5]; at 11.0 µM 97% | [5]; at 33.0 µM 98% | [5]; [18] 98% | [5]; at 50.0 µM 88.2% | [5]; at 100.0 µM 97% | [7]; [18] 95% | [7]; at 50.0 µM 81.7% | [8]; at 11.0 µM 89% | [8]; at 33.0 µM 93% | [8]; at 100.0 µM 91% | [9]; [18] 89% | [10]; at 11.0 µM 90% | [10]; at 33.0 µM 95% | [10]; [18] 90% | [10]; at 50.0 µM 78.5% | [10]; at 100.0 µM 96% | [11]; at 11.0 µM 92% | [11]; at 33.0 µM 97% | [11]; at 100.0 µM 96% | [12]; at 11.0 µM 84% | [12]; at 33.0 µM 93% | [12]; at 100.0 µM 93% | [13]; at 3.7 µM 82% | [13]; at 11.0 µM 95% | [13]; at 33.0 µM 96% | [13]; at 100.0 µM 95% | [14]; [18] 93% | [14]; at 50.0 µM 81.7% | [15]; at 11.0 µM 89% | [15]; at 33.0 µM 93% | [15]; at 100.0 µM 94%
